Hits are enriched below; roughly 3.5% of the tested compounds scored in any of these assays.
MITF primary: inhibitors of human MITF; O75030; 650,000 compounds, 0.91% hits; AID 1259374; AlphaScreen MITF homodimerization, bead proximity signal; inhibition, % at 2.6 µM; in the data active = inhibition above about 50%;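 also: 0% = vehicle wells with protein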
TEAD-YAP block: TEAD-YAP interaction inhibition; HEK-TIYL cells, TEAD-Gal4/YAP UAS-luciferase luminescence; inhibition, % at 9.12 µM; 640,000 compounds, 1.4% hits; in the data active = inhibition above about 32%;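 also: 0% = median of test compound wells and 100% = reference inhibitor wells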
FBW7 act: activators of human E3 ligase FBW7; AID 1259310; normalized activity (activation), % at 26.1 µM; Q969H0; 650,000 compounds, 0.13% hits; AlphaScreen FBW7–phospho-cyclin E peptide binding, activator screen; in the data active = normalized activity above about 1.9%;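 also: purified mutant Fbw7 with reduced substrate affinity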
Target sequence (Q969H0 whole entry, looked up): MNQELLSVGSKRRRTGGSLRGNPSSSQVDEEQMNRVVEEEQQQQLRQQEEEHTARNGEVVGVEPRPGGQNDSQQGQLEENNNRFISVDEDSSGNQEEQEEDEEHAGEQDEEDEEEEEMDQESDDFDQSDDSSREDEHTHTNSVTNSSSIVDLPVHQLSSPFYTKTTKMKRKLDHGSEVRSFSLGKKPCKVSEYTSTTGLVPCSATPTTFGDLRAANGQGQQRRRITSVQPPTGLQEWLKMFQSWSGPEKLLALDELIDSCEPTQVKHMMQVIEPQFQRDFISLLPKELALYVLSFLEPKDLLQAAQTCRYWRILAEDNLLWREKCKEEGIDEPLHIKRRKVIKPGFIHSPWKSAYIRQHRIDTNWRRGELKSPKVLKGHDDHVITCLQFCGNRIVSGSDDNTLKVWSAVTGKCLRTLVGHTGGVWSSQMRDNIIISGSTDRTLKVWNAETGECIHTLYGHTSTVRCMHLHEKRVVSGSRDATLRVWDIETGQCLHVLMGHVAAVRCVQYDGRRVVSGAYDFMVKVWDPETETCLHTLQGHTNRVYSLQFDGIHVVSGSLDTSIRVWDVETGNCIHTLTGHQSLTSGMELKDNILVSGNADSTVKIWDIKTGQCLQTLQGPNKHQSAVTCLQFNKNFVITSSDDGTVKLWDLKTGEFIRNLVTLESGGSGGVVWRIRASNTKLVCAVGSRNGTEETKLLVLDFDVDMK
GPR151 ag: human GPR151 activation. PathHunter beta-arrestin GPR151 cells, luminescence. 650,000 compounds, 1% hits. activation, % at 11.2 µM. Q8TDV0; in the data active = activation above about 4.9%;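 also: 0% = median of compound wells and 100% = cells with positive control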
* hit, by the source's call; ! = not active in a repeat.

SMILES	MITF primary	TEAD-YAP block	FBW7 act	GPR151 ag
Cc1ccccc1C(=O)Nc1ccc(C(=O)OC(C)C)cc1	1	-25	0	-1
O=C(c1ccccc1)N1CCN(c2nc(-c3ccccc3)c3cc(Cl)ccc3n2)CC1	17	2	1.9*	0
CCN(CC)c1ccc(-c2c3cc(O)c(=O)cc-3oc3cc(O)c(O)cc23)cc1	110*	10	0	-2
O=C(NC1CCCCCC1)c1ccc2c(c1)OCO2	3	44*	0	-7
COc1ccc(NC(=O)C(Cc2c[nH]c3ccccc23)NC(=O)c2ccccc2)cc1 (configuration not stated)	5	62*	0	0
CCOc1ccc(S(=O)(=O)NC(CC(=O)O)c2ccccc2)cc1 (configuration not stated)	2	6	0	-1
Cc1sc2ncc(C(=O)N(C)c3ccccc3)c(=O)n2c1C	6	-6	0	0
O=S(=O)(Nc1ccc2c(c1)OCCO2)c1ccc(Cl)cc1	5	-8	0	-1
COc1ccc(CC(=O)Nc2cc3cc(-c4cn[nH]c4)ccc3cn2)cc1	-5	96*	0	-2
Cc1cc(C(=O)N/N=C/c2cc([N+](=O)[O-])ccc2O)n[nH]1	59*	9	-1	1
COc1ccccc1OCCN1C(=O)C(=O)c2cc(Br)ccc21	0	34*	0	0
Nc1nc(N2CCC(N3CCOCC3)CC2)nc2c1ncn2-c1ccccc1	-6	4	0	2
CCOC(=O)c1ccc(Nc2ccc3nonc3c2[N+](=O)[O-])cc1	4	7	0	1
CCCc1ccc(-c2ccc(C(=O)OCc3ccco3)cc2)nc1	1	52*	0	-2
CCc1nc2sc3c(NCCCO)ncnc3c2c2c1CCCC2	-4	-2	0	1
CC(=O)Nc1ccc(NC(=O)COc2ccc(Br)cc2Cl)cc1	-9	-18	0	-1
Cc1ccc(S(=O)(=O)NCc2ccncc2)cc1	1	41*	0	0
CCC(C)c1ccc(OCC(=O)Nc2cc(C)on2)cc1 (configuration not stated)	12	-27	0	0
O=C1NC(=O)N(Cc2ccco2)C(=O)/C1=C\c1ccc(-c2ccc(Br)cc2)o1	70*	0	0	0
N#Cc1ccccc1NC(=O)Cn1ncc(Cl)c(Cl)c1=O	10	55*	0	-1
CC1CCCN(c2ncnc3ccc([N+](=O)[O-])cc23)C1 (configuration not stated)	1	35*	0	1
COC(=O)c1cc(NC(=O)C23CCC(C)(C(=O)C2=O)C3(C)C)cc(C(=O)OC)c1 (configuration not stated)	59*	3	0	2
O=C(Nc1cccc(-c2nc3ccccc3s2)c1)c1cc([N+](=O)[O-])ccc1Cl	13	36*	0	-1
CCC(C)Nc1ncnc2c1cnn2-c1ccc(Cl)cc1 (configuration not stated)	-2	37*	0	-1
CO[C@H]1/C=C/O[C@@]2(C)Oc3c(C)c(O)c4c(O)c(c(/C=N\N5CCN(C)CC5)c(O)c4c3C2=O)NC(=O)/C(C)=C\C=C\C(C)[C@H](O)[C@@H](C)[C@@H](O)[C@@H](C)[C@@H](OC(C)=O)[C@@H]1C (some centres not stated)	-14	2	0	-1
SMILES	MITF primary	TEAD-YAP block	FBW7 act	GPR151 ag
COCCn1c(C)cc(C(=O)CN2C(=O)NC(C)(c3ccc(C(C)(C)C)cc3)C2=O)c1C (configuration not stated)	2	36*	0	1
O=C(CCCCC(=O)NNC(=O)CCc1ccccc1)NNC(=O)CCc1ccccc1	10	2	2.3*	-2
CC(C)NCCCOc1ccc(Cl)cc1Br	14	32*	0	-1
Oc1oc(-c2ccc(Br)cc2)nc1C=Nc1cccc(F)c1	12	5	1	0
COC(=O)C1=C(C(=O)OC)SC(=C2C(=S)C(C)(C)N(C(=O)c3ccccc3)c3ccc(C)cc32)S1	-3	-6	0	1
COc1cc2[nH]c3c(=O)n(Cc4ccccc4Cl)cnc3c2cc1OC	5	9	0	1
Cc1ccc(O)c(N=Nc2ncn[nH]2)c1	47	80*	-2	3
COC1=C(O)C(=O)c2c(cc3oc(C(C)=O)c(O)c3c2O)C1=O	76*	2	0	-1
COc1ccc2c(c1)O/C(=C\c1ccc(OS(C)(=O)=O)c(OC)c1)C2=O	-2	1	0	0
O=C(c1cccc(F)c1)N1CCN(Cc2cccc(Oc3ccccc3)c2)CC1	38	-16	0	2
CC1=NN2C(=N)/C(=C\c3coc4ccccc4c3=O)C(=O)N=C2S1	2	4	0	0
CCOC(=O)C1=C(C)n2c(s/c(=C/c3ccc(O)cc3)c2=O)=NC1c1ccc(O)c(OC)c1 (configuration not stated)	-3	-1	0	1
COC(=O)c1cc(Nc2cccc(OC)c2)c2cccc(F)c2n1	-9	8	0	-1
Cc1nc(NCc2ccc(Cl)cc2)c2c(C)c(C)sc2n1	12	39*	0	0
CC1(C)CC(=O)C=C(NNC(=O)COc2ccccc2)C1	15	5	1.9*!	-1
O=c1[nH]c(N2CCCC2)nc2c1CCN(Cc1cccc3nccnc13)C2	12	4	0	-1
COCCCN1C(=O)C(O)=C(C(=O)c2ccco2)C1c1ccc(C(C)(C)C)cc1 (configuration not stated)	19	17	1	0
CCNc1nc(NC(C)CC)nc(ON=C(C)C)n1 (configuration not stated)	29	36*	0	0
CN1CCN(C(c2ccccn2)c2ccc3cccnc3c2O)CC1 (configuration not stated)	90*	15	0	0
COC(=O)N/N=C/c1ccc(Br)s1	-5	-11	0	-1
CC(=O)Nc1nnc(SCC(=O)N2CCN(c3ccccc3)CC2)s1	-13	6	0	-1
Cc1oc2c(c1C(=O)NCC1CCCO1)C(=O)c1ccccc1C2=O (configuration not stated)	11	77*	0	-2
Cc1ccccc1OCc1nc2ccc(-c3cn[nH]c3)cc2c(=O)[nH]1	-1	33*	0	2
O=C1CC(c2nc3ccccc3[nH]2)CN1c1ccccc1Cl (configuration not stated)	9	-7	0	1
OC1(c2ccccc2)CSC(=Nc2cccnc2)N1CCCn1ccnc1 (configuration not stated)	18	43*	0	1
SMILES	MITF primary	TEAD-YAP block	FBW7 act	GPR151 ag
O=C(Nc1ccc(N2C(=O)c3cccc4cccc(c34)C2=O)cc1)c1ccco1	1	-6	1	0
CC(C)(C)NS(=O)(=O)c1cc(Br)cc2c1N(C(=O)C1CC1)CC2	-6	-5	0	1
CCN(CC)S(=O)(=O)c1ccc(Cl)c(C(=O)Oc2cccc(NC(=O)c3ccccc3Cl)c2)c1	-4	12	0	-1
COc1ccc(NC(=O)c2sc3ncnc(N4CCN(c5ccccc5)CC4)c3c2C)cc1Cl	-6	-7	0	0
COc1ccc(N2CCN(S(=O)(=O)c3ccccc3F)CC2)cc1	6	4	0	-1
COc1ccc(C(NC(C)=O)c2ccc3cccnc3c2O)cc1 (configuration not stated)	48	86*	-2	0
